Records with an inconclusive call do not appear. Calls of active or inactive are those of the source. Calls follow the shape of the dose curve; as a rule, active = well fitted curve in the direction sought with a large enough effect; inconclusive = small, poorly fitted or top-dose-only effect, or another doubt; inactive = no such curve, though single readings can be large; an effect the other way counts as inactive or inconclusive.
Assays:
[1] = target: Retinaldehyde dehydrogenase 3 (Homo sapiens) (UniProt P47895); test: qHTS for Inhibitors of the Aldehyde Dehydrogenase Family (ALDH1A3) Primary screen (AID 2061315)
[2] = BET inhibitor-based combinations targeting novel dependencies in MECOM-rearranged (r) AML: SET-2 cell line (AID 2202231); conditions: SET-2 AML cells viability, CellTiter-Glo luminescence, 48 h; viability: stronger effect = lower value, concentration not given here; also: nearly all actives have a fitted effect of over 35% in size;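 as to viability: plate controls were DMSO treated cells for no effect and wells without cells for full effect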
Outline: (§1)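 Viability of cells (500 per well) is scored by luminescent CellTiter-Glo at 48 hr post-dosing. Eleven-point titrations are normalized to DMSO and empty controls and reduced to AUC values.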

[3] = BET inhibitor-based combinations targeting novel dependencies in MECOM-rearranged (r) AML: UCSD-AML1 cell line (AID 2202235); also: nearly all actives have a fitted effect of over 40% in size;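 as to viability (% of control): series mostly up to about 46 µM; plate controls were DMSO vehicle wells for no effect and blank wells for full effect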
Outline: (§2)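 Using pin-tool transfer, drugs were added in 11 doses to cells (500/well), incubated 48 hr, and assessed with CellTiter-Glo. Z-AUC is a mean-centring transformation applied separately to each screened line.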

[4] = BET inhibitor-based combinations targeting novel dependencies in MECOM-rearranged (r) AML: AML-191 cell line (AID 2202236; also: nearly all actives have a fitted effect of over 35% in size;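 as to viability (% of control): plate controls were vehicle wells for no effect and wells without cells for full effect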)
Outline: as §1

[5] = BET inhibitor-based combinations targeting novel dependencies in MECOM-rearranged (r) AML: AML-194 cell line (AID 2202237; also: nearly all actives have a fitted effect of over 40% in size;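 as to viability (% of control): plate controls were vehicle wells for no effect and wells without cells for full effect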)
Outline: as §1

[6] = BET inhibitor-based combinations targeting novel dependencies in MECOM-rearranged (r) AML: OCI-AML3 cell line (AID 2202232); conditions: Potency: OCI-AML3 viability; also: nearly all actives have a fitted effect of over 35% in size;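 as to viability (% of control): series mostly up to about 46 µM; plate controls were DMSO vehicle wells for no effect and wells without cells for full effect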
Outline: as §1

[7] = BET inhibitor-based combinations targeting novel dependencies in MECOM-rearranged (r) AML: MV-4-11 cell line (AID 2202233); also: nearly all actives have a fitted effect of over 45% in size;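 as to viability, % of control: plate controls were DMSO for no effect and blank wells for full effect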
Outline: as §2

[8] = BET inhibitor-based combinations targeting novel dependencies in MECOM-rearranged (r) AML: HNT-34 cell line (AID 2202234); also: nearly all actives have a fitted effect of over 35% in size;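 as to viability (% of control): plate controls were vehicle wells for no effect and cell-free wells for full effect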
Outline: as §2
Potency is read from the fitted curve at half-maximal effect.

CN(Cc1ccccc1)C(=O)c1ccc(S(=O)(=O)Nc2ccccc2)cc1
inactive: Potency [1] | viability [2] 103% | Potency [3] | Potency [4] | Potency [5]

Cc1[nH]c(/C=C2\C(=O)Nc3ccccc32)c(C)c1CCC(=O)O
inactive: viability [2] 83.1%
active: Potency [6] 20900 nM | Potency [7] 13200 nM

COc1cc([C@@H]2c3cc4c(cc3[C@@H](O[C@@H]3O[C@@H]5CO[C@@H](C)O[C@@H]5[C@H](O)[C@@H]3O)[C@H]3COC(=O)[C@H]23)OCO4)cc(OC)c1O
active: Potency [2] 5.25 µM | Potency [6] 934 nM | Potency [7] 166 nM | Potency [8] 1480 nM | Potency [3] 833 nM | Potency [4] 1320 nM

C[C@H]1COCCN1c1cc(C2(S(=O)(=O)C3CC3)CC2)nc(-c2ccc(NC(=S)NCCO)cc2)n1
active: Potency [2] 0.417 µM | Potency [6] 833 nM | Potency [7] 93.4 nM | Potency [8] 105 nM | Potency [3] 10.5 nM

COc1cc2c(cc1O)CCN[C@]21CS[C@@H]2c3c(OC(C)=O)c(C)c4c(c3[C@H](COC1=O)N1[C@@H]2[C@H]2c3c(cc(C)c(OC)c3O)C[C@@H]([C@@H]1O)N2C)OCO4
active: Potency [2] 0.0096 µM | Potency [6] 9.6 nM | Potency [7] 4.3 nM | Potency [8] 8.5 nM | Potency [3] 9.6 nM | Potency [4] 9.6 nM

CCOC(=O)C1=C(C)NC(=S)NC1c1cccc(O)c1 (stereo not given)
inactive: viability [2] 98.4%
active: Potency [6] 20900 nM

COc1ccc(Oc2cc(NCCC(F)(F)F)c3ncc(-c4ccc(C(=O)NC5CC5)c(C)c4)n3n2)c(F)c1F
active: Potency [6] 23.5 nM | Potency [7] 66.1 nM | Potency [8] 417 nM
inactive: viability [2] 80.2%

Cc1cc(C(=O)NOCCO)c(Nc2ccc(I)cc2F)n(C)c1=O
inactive: viability [2] 96.3%
active: Potency [6] 5.9 nM | Potency [7] 29.5 nM | Potency [8] 46.8 nM

C[C@H](O)[C@@H]1C(=O)N2C(C(=O)O)=C(S[C@@H]3CN[C@H](CNS(N)(=O)=O)C3)[C@@H](C)[C@@H]12
inactive: Potency [1] | viability [2] 118% | Potency [6] | Potency [8] | Potency [3] | Potency [4] | Potency [5]

CCCCCN(C)CCC(O)(P(=O)(O)O)P(=O)(O)O
inactive: viability [2] 124% | viability (% of control) [6] 118% [at 5.12 µM] | viability, % of control [7] 131% [at 5.12 µM] | viability (% of control) [8] 109% [at 5.12 µM] | viability (% of control) [3] 109% [at 5.12 µM] | viability (% of control) [4] 111% [at 5.12 µM]

O=c1[nH]c(=O)n([C@H]2C[C@H](O)[C@@H](CO)O2)cc1F
active: Potency [2] 0.296 µM | Potency [6] 417 nM | Potency [7] 74.2 nM | Potency [8] 5900 nM

CC1Oc2cc(cnc2N)-c2c(nn(C)c2C#N)CN(C)C(=O)c2ccc(F)cc21 (stereo not given)
inactive: viability [2] 105%

N#C/C(=C\c1ccc(O)c(O)c1)C(=O)NCc1ccccc1
active: Potency [2] 14.8 µM | Potency [6] 5900 nM

CC1Cc2ccccc2N1C(=O)Cc1nc(N2CCOCC2)cc(=O)[nH]1 (stereo not given)
inactive: viability [2] 99.9%

O=C(NOCCO)c1cc(CN2OCCCC2=O)c(F)c(F)c1Nc1ccc(I)cc1F
inactive: viability [2] 70.8%

CC(=O)Nc1ccc(O)cc1
inactive: viability [2] 94.1% | Potency [6] | Potency [7] | Potency [8] | Potency [3] | Potency [4]

COc1nc(N)nc2c1ncn2C1OC(CO)C(O)C1O (stereo not given)
inactive: viability [2] 114% | Potency [6] | Potency [7]

Cc1ccc(NC(=O)Nc2nnc(Sc3ncnc4cc(OCCCN5CCOCC5)ccc34)s2)cc1
active: Potency [6] 14800 nM | Potency [7] 16.6 nM | Potency [8] 14800 nM
inactive: viability [2] 111%

CN(CCO)C1CCN(c2ccc(Nc3ncc4c5ccnc(F)c5n(C5CCCC5)c4n3)nc2)CC1
active: Potency [2] 2.04 µM | Potency [6] 182 nM | Potency [7] 129 nM | Potency [8] 1820 nM

Cc1c(F)cccc1NC(=O)Nc1ccc(Cl)c(S(=O)(=O)[C@H]2CCCNC2)c1O
inactive: viability [2] 112% | Potency [6] | Potency [7] | Potency [8] | Potency [3] | Potency [4]

CC(=O)[C@]1(N)Cc2c(O)c3c(c(O)c2[C@@H](O[C@H]2C[C@H](O)[C@H](O)CO2)C1)C(=O)c1ccccc1C3=O
inactive: viability [2] 106%
active: Potency [6] 8330 nM

C=CC(=O)N1C[C@H](Nc2ncnc3[nH]ccc23)CC[C@@H]1C
inactive: viability [2] 94.9%

CN(C)c1ccc(Nc2nc(N)n(C(=O)c3c(F)cccc3F)n2)cc1
active: Potency [1] 14.1 µM | Potency [6] 23500 nM | Potency [7] 4170 nM | Potency [8] 14800 nM | Potency [3] 2630 nM | Potency [4] 18600 nM

Cn1cc(/C=C2\C(=O)Nc3cccnc32)c2ccccc21
inactive: viability [2] 86.8%

CCOC(=O)C1=CCCCC1S(=O)(=O)Nc1ccc(F)cc1Cl (stereo not given)
active: Potency [2] 20.9 µM

COc1cc2c3c(n(CCCN4CCOCC4)c(=O)c2cc1OC)-c1cc2c(cc1C3=O)OCO2
active: Potency [2] 0.105 µM | Potency [6] 33.2 nM | Potency [7] 83.3 nM | Potency [8] 93.4 nM | Potency [3] 93.4 nM | Potency [4] 105 nM

CC(C)=CCC[C@](C)(O[C@@H]1O[C@H](CO[C@@H]2O[C@H](CO)[C@@H](O)[C@H](O)[C@H]2O)[C@@H](O)[C@H](O)[C@H]1O)[C@H]1CC[C@]2(C)[C@@H]1[C@H](O)C[C@@H]1[C@@]3(C)CC[C@H](O[C@@H]4O[C@H](CO)[C@@H](O)[C@H](O)[C@H]4O[C@@H]4O[C@H](CO)[C@@H](O)[C@H](O)[C@H]4O)C(C)(C)[C@@H]3CC[C@]12C
inactive: viability [2] 121% | Potency [6] | Potency [7] | Potency [8] | Potency [3] | Potency [4] | Potency [5]

COc1cc(OC)c(/C=C/S(=O)(=O)Cc2ccc(OC)c(OP(=O)(O)O)c2)c(OC)c1
active: Potency [2] 0.132 µM | Potency [6] 118 nM | Potency [7] 132 nM | Potency [8] 105 nM | Potency [3] 118 nM | Potency [4] 118 nM | Potency [5] 118 nM

COC1=C(OC)C(=O)C(C/C=C(\C)CC/C=C(\C)CC/C=C(\C)CC/C=C(/C)CC/C=C(\C)CC/C=C(\C)CC/C=C(\C)CC/C=C(\C)CC/C=C(\C)CCC=C(C)C)=C(C)C1=O
inactive: viability [2] 117% | Potency [6] | Potency [7] | Potency [8] | Potency [3] | Potency [4]

Nc1cccc2c1CN([C@H]1CCC(=O)NC1=O)C2=O
active: Potency [8] 1180 nM
inactive: viability [2] 111% | Potency [6] | Potency [7] | Potency [3] | Potency [4] | Potency [5]

Cc1nc2cccc(N)c2c(=O)n1C1CCC(=O)NC1=O (stereo not given)
inactive: viability [2] 109% | Potency [6] | Potency [7] | Potency [8] | Potency [3] | Potency [4] | Potency [5]

CC1(C)O[C@@H]2C[C@H]3[C@@H]4CCC5=CC(=O)C=C[C@]5(C)[C@H]4[C@@H](O)C[C@]3(C)[C@]2(C(=O)CO)O1
active: Potency [5] 332 nM
inactive: viability [2] 114% | Potency [6] | Potency [7] | Potency [8] | Potency [3] | Potency [4]

CCC1=C[C@@H]2CN(C1)Cc1c([nH]c3ccccc13)[C@@](C(=O)OC)(c1cc3c(cc1OC)N(C)[C@H]1[C@@](O)(C(=O)OC)[C@H](OC(C)=O)[C@]4(CC)C=CCN5CC[C@]31[C@@H]54)C2
active: Potency [2] 7.23 µM | Potency [6] 257 nM | Potency [7] 323 nM | Potency [8] 229 nM | Potency [3] 407 nM | Potency [4] 645 nM

Cc1nnn(C)c1-c1cnc2c3ccc(C(C)(C)O)cc3n([C@H](c3ccccc3)C3CCOCC3)c2c1
active: Potency [2] 0.0148 µM | Potency [6] 5.9 nM | Potency [7] 4.2 nM | Potency [8] 29.5 nM | Potency [3] 26.3 nM | Potency [4] 26.3 nM | Potency [5] 66.1 nM

COc1ccc(-c2nc(N3CCOCC3)c3sc(CN(C)c4ncc(C(=O)NO)cn4)cc3n2)cn1
active: Potency [2] 0.0295 µM | Potency [6] 33.2 nM | Potency [7] 23.5 nM | Potency [8] 41.7 nM | Potency [3] 29.5 nM | Potency [4] 46.8 nM

CN(C)N=Nc1nc[nH]c1C(N)=O
active: Potency [2] 16.6 µM | Potency [7] 9340 nM | Potency [4] 14800 nM
inactive: Potency [6] | Potency [8] | Potency [3] | Potency [5]

CN1C(=O)N[C@H](Cc2c[nH]c3c(Cl)cccc23)C1=O
inactive: viability [2] 113% | Potency [6] | Potency [8] | Potency [3] | Potency [4]
active: Potency [7] 37200 nM

C/C(=C\c1csc(C)n1)[C@@H]1C[C@@H]2O[C@]2(C)CCC[C@H](C)[C@H](O)[C@@H](C)C(=O)C(C)(C)[C@@H](O)CC(=O)N1
active: Potency [2] 0.0525 µM | Potency [6] 20.9 nM | Potency [7] 33.2 nM | Potency [8] 14.8 nM | Potency [3] 16.6 nM | Potency [4] 23.5 nM | Potency [5] 29.5 nM

O=C(/C=C/c1ccc(/C=C/C(=O)Nc2ccc(C3=NCCN3)cc2)cc1)Nc1ccc(C2=NCCN2)cc1
inactive: viability [2] 113% | viability (% of control) [6] 117% [at 5.12 µM] | viability, % of control [7] 112% [at 5.12 µM] | viability (% of control) [8] 109% [at 5.12 µM] | viability (% of control) [3] 115% [at 5.12 µM] | viability (% of control) [4] 109% [at 5.12 µM] | viability (% of control) [5] 108% [at 5.12 µM]

N#Cc1ccnc(N2C(=O)CC[C@H]2C(=O)N(c2cncc(F)c2)C(C(=O)NC2CC(F)(F)C2)c2ccccc2Cl)c1 (stereo not given in full)
inactive: viability [2] 91.5% | Potency [6] | Potency [7] | Potency [8] | Potency [3] | Potency [4] | Potency [5]

C=C1C(=O)O[C@@H]2[C@H]3O[C@]3(C)CC/C=C(\C)CC[C@@H]12
active: Potency [2] 11.8 µM | Potency [6] 6610 nM | Potency [7] 5250 nM | Potency [8] 7420 nM | Potency [3] 10500 nM | Potency [4] 9340 nM | Potency [5] 11800 nM

C=CC(=O)Nc1cccc(Oc2nc(Nc3ccc(N4CCN(C)CC4)c(F)c3)nc3[nH]ccc23)c1
active: Potency [2] 14.8 µM | Potency [6] 8330 nM | Potency [7] 742 nM | Potency [8] 1320 nM | Potency [3] 4680 nM | Potency [4] 5900 nM | Potency [5] 6610 nM
